Assay results reported in PubChem BioAssay (NCI).
About 79,000 compounds went through this panel and 15% of them were active in at least one assay; those are over-represented in the sample as a whole. Values without a mark were called inactive. Cut-off read from the data, not from the text of the source: active = growth inhibition above about 70%; inactive = the rest. Where a SMILES comes first, the peptide text is derived from it. The star is where a group is joined. Boc = CC(C)(C)OC(=O)*

Test: NCI Yeast Anticancer Drug Screen. Data for the sgs1 mgt1 strain (AID 161);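 note: 0% = growth of cultures given vehicle only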
Settings: S. cerevisiae sgs1 mgt1 strain, at 50.0 µM, hits give high values
Method in brief: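 Read-out: growth inhibition vs vehicle controls. Cells: mutant yeast strain deficient in DNA damage repair.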

Compound	growth inhibition
CC(C)(C)c1cc(C2OC(N)=C(O)C2=O)cc(C(C)(C)C)c1O (stereo not drawn)	24.7%
CC1OC(c2ccccc2)C(=O)N1C1(C)C(=O)N2CCOC21c1ccccc1 (stereo not drawn)	2.15%
Cc1ccc(-c2ccc(C)cc2)cc1	-22.2%
COc1ccc(C(c2cc3c(cc2O)OCO3)n2ccnc2)cc1 (stereo not drawn)	12.3%
Cc1ccc(S(=O)(=O)c2ccc(O)c(C)c2)c(O)c1 (tested in a mixture with another compound)	35.3%
COc1ccc2c(=O)c(O)c(-c3ccccc3)oc2c1	42.5%
COc1cc([N+](=O)[O-])c(S(=O)(=O)O)cc1-n1nc(-c2ccccc2)n[n+]1-c1cc(S(=O)(=O)[O-])c([N+](=O)[O-])cc1OC	-13.3%
O=C(CN1CCN(c2ccccc2)CC1)n1nnc2ccccc21	-3.6%

Test: NCI Yeast Anticancer Drug Screen. Data for the cln2 rad14 strain (AID 165);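 note: 0% = growth equal to vehicle treated cultures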
Settings: S. cerevisiae cln2 rad14 strain, at 50.0 µM, hits give high values
Method in brief: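 Growth of compound-exposed yeast (cln2 rad14 genotype) measured and expressed as inhibition relative to vehicle.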

Compound	growth inhibition
O=c1cc(-c2ccc(F)cc2)oc2ccccc12	0.95%
Nc1cccc2c1C(=O)c1cccc(Nc3ccc4c(c3)C(=O)c3ccccc3C4=O)c1C2=O	47.9%
COC(=O)c1ccccc1O	-39.4%
COc1c2cc3c(cc2nc2occc12)OCO3	2.6%
O=S1CCCO1 (stereo not drawn)	-41.2%
CCOC(=O)C(CC(C)C)NC(=O)C(Cc1ccccc1)NC(=O)CNC(=O)OC(C)(C)C (stereo not drawn) (Boc-Gly-Phe-Leu-OEt; configuration not given here)	-11.7%
O=C(/C(=C(/Br)I)c1ccccc1)c1ccccc1	14.1%
O=P(c1ccccc1)(c1ccccc1)N1CC1c1ccccc1 (stereo not drawn)	-3.45%
CC(=O)NNC(=S)/N=C/c1c(C)[nH]n(-c2ccccc2)c1=O	2.65%
CCOC(=O)Nc1cc(Cl)c2ncn(C(=O)OCC)c2n1	18.9%
C#CCC1(C(=O)OCC)C(=O)c2ccccc2N(C)C1=O (stereo not drawn)	11.4%
CC(=O)OCC1OC(OC(C)=O)C(NS(=O)(=O)c2ccc(C)cc2)C(OC(C)=O)C1OC(C)=O (stereo not drawn)	17.8%
COc1cc(C2[C@H]3C(=O)N(c4ccc(Cc5ccc(N6C(=O)[C@@H]7ON(c8ccccc8)C(c8cc(OC)c(OC)c(OC)c8)[C@@H]7C6=O)cc5)cc4)C(=O)[C@H]3ON2c2ccccc2)cc(OC)c1OC (stereo partly drawn)	27.5%
c1ccc(C2(c3ccccc3)c3ccccc3-c3ccccc32)cc1	-17.9%
CC1COC(C(C)C)(C(C)C)O1 (stereo not drawn)	-10%
CCc1cccc(CC)c1NC(=O)c1ccccc1Br	16.3%
Nc1cccc2c(O)cc(S(=O)(=O)O)cc12	-10.7%
CC(C)(C)c1ccnc(C(O)(C(F)(F)F)C(F)(F)F)c1	-43.8%
CCCCCCCCCCCCCCCCCC(=O)N/N=C/c1ccc(Cl)cc1	-15.4%
Cc1[nH]c2cc([N+](=O)[O-])ccc2c1C	21.8%

Compound	growth inhibition
COc1cc(NC(C)=O)c2nccnc2c1	-20.6%
CCOC(=O)C1=CC(C)(C(=O)OCC)Nc2c(nc(N)[nH]c2=O)N1 (stereo not drawn)	4.35%
CC(=O)c1cccc(NC(=O)c2cccc(Cl)c2)c1	-16.1%
Cc1cc2c(c3c1C(=O)CC3)CCCC2(C)C	-6.2%
CCCC(=O)OC(C)COc1ccccc1 (stereo not drawn)	-21.4%
CN(C)c1ccc(C2(c3ccc(N(C)C)cc3)NNC(=O)c3ccccc32)cc1	12.7%
O=C(Nc1cccc([N+](=O)[O-])c1)C(=O)C(C(=O)c1ccccc1F)C1OC(=O)C2C=CC=CC21 (stereo not drawn)	11.7%
NNC(=O)c1nc[nH]c1C(=O)NN	-14.3%
Cc1ccc(S(=O)(=O)Oc2ccc(N(CC(=O)O)S(=O)(=O)c3ccc(C)cc3)cc2)cc1	11.8%
CCCCCNC(=O)CCC	5.6%
CC(=Nc1cccc2ccccc12)c1c(O)cc(C)oc1=O	20.9%
CN(C)CCOc1ccccn1	7.75%
CC(C)(C)c1cc(C2OC(N)=C(O)C2=O)cc(C(C)(C)C)c1O (stereo not drawn)	13.8%
CC1OC(c2ccccc2)C(=O)N1C1(C)C(=O)N2CCOC21c1ccccc1 (stereo not drawn)	5%
Cc1ccc(-c2ccc(C)cc2)cc1	-11.1%
COc1ccc(C(c2cc3c(cc2O)OCO3)n2ccnc2)cc1 (stereo not drawn)	-55.5%
Cc1ccc(S(=O)(=O)c2ccc(O)c(C)c2)c(O)c1 (tested in a mixture with another compound)	45.6%
COc1ccc2c(=O)c(O)c(-c3ccccc3)oc2c1	10.4%
COc1cc([N+](=O)[O-])c(S(=O)(=O)O)cc1-n1nc(-c2ccccc2)n[n+]1-c1cc(S(=O)(=O)[O-])c([N+](=O)[O-])cc1OC	-22.7%
O=C(CN1CCN(c2ccccc2)CC1)n1nnc2ccccc21	-13.8%
